According to PubChem BioAssay AID581 (PCMD, 2007):
Screen size: about 62,000 compounds; about 95 (0.2%) were called active.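 The calls were made as follows: active = inhibition above 20% in each of the two mixture wells holding the compound; inactive = inhibition of 20% or less in either well.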 Shown is part of a subset that was picked to be rich in actives.

molecular target: Cathepsin G (Homo sapiens) (UniProt P08311); assay: blockers of neutrophil cathepsin G protease – biochemical, pooled compound mixtures, AMC fluorescence, primary screen (AID 581); settings: purified enzyme, AMC-tetrapeptide fluorescence, stronger effect = higher value, screened at 5 µM (by protocol);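 also: 0% = enzyme control without mixture and 100% = blank lacking enzyme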
Sequence (P08311 21-244 limits assumed): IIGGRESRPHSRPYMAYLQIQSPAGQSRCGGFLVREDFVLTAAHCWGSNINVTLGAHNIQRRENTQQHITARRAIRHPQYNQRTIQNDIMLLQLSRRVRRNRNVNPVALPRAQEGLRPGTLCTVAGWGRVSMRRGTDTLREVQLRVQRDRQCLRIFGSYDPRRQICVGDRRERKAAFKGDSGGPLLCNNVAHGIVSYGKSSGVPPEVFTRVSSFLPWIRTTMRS

inhibition, inactive:
CCS(=O)(=O)NCCc1ccc(OC)c(OC)c1 13.1%
CCSC1=C(C#N)C(=O)n2c1cc1c2CCCC1 0.675%
COCCNC(=O)C(C#N)c1nc2ccccc2nc1N1CCN(Cc2ccc3c(c2)OCO3)CC1 (stereo not drawn) 8.39%
Cc1ccc(-n2c(N)c(C(=O)N3CCOCC3)sc2=S)c(C)c1 11.4%
CCOC(=O)c1c(NC(=O)CSc2nnc(Cc3csc(N)n3)n2C)sc(C)c1C -4.19%
O=C(CSc1nnc(-c2ccoc2)o1)N1CCOCC1 1.64%
Cc1ccc(N2C(=O)c3oc4ccccc4c(=O)c3C2c2cccnc2)nc1 (stereo not drawn) 10.5%
O=C(Cn1c(-c2ccc(Cl)cc2)noc1=O)N1CCN(c2ccccc2F)CC1 7.96%
O=C(NC1(C(F)(F)F)N=C2SCCN2C1=O)c1ccco1 (stereo not drawn) 3.45%
Cc1cccc(NC(=O)C2CCN(S(=O)(=O)c3cccc4cccnc34)CC2)c1 10.6%
COCCCN1C(=O)c2ccc(C(=O)Nc3ccc(OC)cc3OC)cc2C1=O -4.08%
COc1ccc2occ(C(=O)c3ccc(N=C(C)N(C)C)cc3)c2c1 -7.35%
CC(=O)N(CC1CCCO1)C1(C(=O)NC2CCCC2)CCCCC1 (stereo not drawn) 10.3%
CCOc1ccc(CC(=O)Nc2ccc(S(=O)(=O)Nc3cc(C)on3)cc2)cc1OCC 6.78%
O=C(CCCn1c(=O)oc2ccccc21)Nc1cccnc1 -1.41%
COc1cccc(N(C(=O)c2ccn[nH]2)C2(C(=O)Nc3c(C)cccc3C)CCCCC2)c1 8.21%
CCCN1Cc2cccc(C(=O)NCc3ccccc3)c2C1=O -0.625%
CN(c1ccc(C(=O)NCCC2=CCCCC2)cc1)S(C)(=O)=O 1.87%
Cn1cccc1Cc1nnc(SCC(=O)NCc2ccc3c(c2)OCO3)n1CCc1ccccc1 10.5%
Cc1ccc(S(=O)(=O)N2CCN(Cc3cccc(C)c3O)CC2)cc1 2.48%
NC(=O)CCCC1=NS(=O)(=O)c2ccccc2N1 4.5%
O=C1CCc2cc(S(=O)(=O)N3CCC(C(=O)NCc4ccccc4Cl)CC3)ccc2N1 11%
COCCOC(=O)C1=C(C)Nc2nc(C)nn2C1c1ccccc1 (stereo not drawn) -6.8%
O=C1CCC(C(=O)Nc2ccc(OC(F)F)cc2)N1 (stereo not drawn) 1.46%
O=C(c1cnn2ccccc12)N1CCc2ccccc21 10.9%
Cc1cc(N=CC2=C(O)CCCC2=O)no1 14.9%
COc1cccc(C2/C(=C(/O)c3ccncc3)C(=O)C(=O)N2CCCN(C)C)c1 (stereo not drawn) 6.68%
CCOC(=O)C1CCCN(C(=O)c2ccc(CS(=O)(=O)c3ccc(Br)cc3)o2)C1 (stereo not drawn) 7.41%
CC(C)C(=O)Nc1cccc(C(=O)Nc2ccc3c(c2)OCO3)c1 10.1%
Cn1c(=O)c2c(n(Cc3ccccc3)c1=O)NC(=O)C2CC(=O)N1CCc2ccccc2C1 (stereo not drawn) 4.22%
Oc1c(C(c2ccccn2)N2CCOCC2)ccc2cccnc12 (stereo not drawn) 13.3%
Cc1cc(C)c(C)c(S(=O)(=O)Nc2ccc(O)cc2)c1C -0.38%
CC1(C)Cc2ccccc2-c2nc(CN3CCOCC3)[nH]c(=O)c21 3.33%
COCC(=O)Nc1nnc(COc2ccccc2)s1 -21.9%
COCCCNC(=O)CCc1nc2cccnc2n1Cc1ccc(OC)cc1 11.7%
O=C(CCN1C(=O)C2C3C=CC(C3)C2C1=O)Nc1ccccc1F (stereo not drawn) 6.93%
COC(=O)c1ccccc1NC(=O)C1CCN(S(=O)(=O)c2cc(OC)ccc2OC)CC1 2.31%
CCCCn1nc(C(=O)N2CCc3ccccc32)c2ccccc2c1=O -0.085%
Cc1cccc(-n2c(O)c(C=Nc3ccccc3N)c(=O)[nH]c2=O)c1 -2.9%
Cc1nnc(NC2=NCCCCC2)o1 -1.69%
Cc1cc(=O)[nH]c(SCc2cc(Cl)ccc2OC(F)F)n1 8.17%
N#CC1=C(N)Oc2n[nH]c(CSc3ccccc3)c2C12C(=O)Nc1ccccc12 (stereo not drawn) 13.8%
Cc1cccc(NC(=O)CSc2nnc(CCCCCNC(=O)OC(C)(C)C)o2)c1C 6.06%
Cc1cccc(NC(=O)COc2ccc(Br)cc2C)n1 2.75%
CCCCCN(C(=O)NC(=O)Nc1ccccc1C)S(C)(=O)=O 3.6%
CCCOc1ccc(N2CC(C(=O)Nc3ccccn3)CC2=O)cc1 (stereo not drawn) 1.22%
O=C(CC1CCCCC1)Nc1c2c(nn1-c1ccc(F)cc1)CS(=O)(=O)C2 -0.2%
O=C(CNCCO)NC12CC3CC(CC(C3)C1)C2 11.2%
Cn1c(-c2ccc(C(=O)c3ccccc3)s2)nc2ccccc21 2.31%
CC1CN(C2CCCCC2)c2nc3c(c(=O)n(C)c(=O)n3C)n2C1 (stereo not drawn) -2.58%
CC(C)=C(NC(=O)c1ccco1)C(=O)NCCc1nc2ccccc2[nH]1 9.21%
CN(C)c1cc(N)c2ccccc2n1 (tested in a mixture with another compound) 2.17%
CCOC(=O)c1ccc(NC(=O)CSc2ncccn2)cc1 -1.62%
CC(=O)c1c(C)n(-c2ccc(N(C)C)cc2)c2ccc(OCC(N)=O)cc12 8.67%
Cc1cc(NC(=O)CN2CCC(O)(c3cccc(F)c3)CC2)no1 5.96%
CC1(C)CC(=O)C=C(NC2CC(C)(C)NC(C)(C)C2)C1 6.34%
COc1ccc(C2CC(c3ccccc3)Nc3ncnn32)cc1 (stereo not drawn) -0.07%
CCN(CCCNC(=O)C1CCN(S(=O)(=O)c2cnc[nH]2)CC1)c1ccccc1 14.4%
CSc1ccc(S(=O)(=O)Nc2cccc(F)c2)cc1 -1.91%
CCC(C)n1[nH]c(=O)cc1N (stereo not drawn) 0.53%
COCCCn1c2nc3ccccc3nc2c2c(=O)n(Cc3ccc(Cl)cc3)c(C)nc21 7.46%
Cc1nnc(SCC(=O)NCCOc2ccc(Cl)cc2)n1-c1ccccc1 6.24%
COc1cc2[nH]c(=S)n(Cc3ccc(C)o3)c(=O)c2cc1OC -0.64%
COc1ncnc2c1N=C1CC(C)(C)CC(N)=C1S2 -6.43%
N#Cc1c(/N=C/N2CCCC2)oc(-c2ccccc2)c1-c1ccccc1 9.67%
COc1ccc(OC)c(C(=O)c2coc3ccc(OC)cc23)c1 -10.9%
COCCn1c(SCC(=O)Nc2cc(Cl)ccc2OC)nc2c(c1=O)SC(C)C2 (stereo not drawn) 9.03%
CCN(CC)C(=O)C1CCC(C)(C(=O)O)C1(C)C (stereo not drawn) 11.2%
O=C(Cn1c(=O)sc2ccccc21)Nc1ccc2c(c1)OCCO2 1.24%
C1=C(N2CCOCC2)/C(=C/c2nc3ccccc3[nH]2)CC1 12.8%
c1cc(-n2cnnn2)ccc1NC1=NCCC1 -2.07%
Cc1ccccc1CSc1nnc(-c2cccnc2)n1N 14.2%
COC(=O)Nc1c(C)n(C)n(-c2ccccc2)c1=O 11.2%
CNC(=O)n1ccc(C(=O)N2CCCCC2)n1 11%
COC(=O)c1ccc(OC(=O)c2nn(C)cc2Cl)c(OC)c1 1.08%
COc1ccc(CCN=C2SCC(=O)N2C)cc1OC 11.6%
O=C(Nc1ccc2c(c1)OCO2)C1CC(c2c(F)cccc2Cl)=NO1 (stereo not drawn) 9.79%
CC1CCCC(C)N1C(=O)CN1CCN(c2nc(-c3ccc(F)cc3)cs2)CC1 (stereo not drawn) -39.9%
COc1ccc2c(c1OC)C(=O)N(c1ncn[nH]1)C2 -3.84%
CCC(=O)N1CCc2cc(S(=O)(=O)NC(C(=O)N3CCc4ccccc4C3)C(C)C)ccc21 (stereo not drawn) 4.46%
CC(=O)CCS(=O)(=O)c1ccc(C)c(C)c1 -14.8%
CN(C)/C=C1/Nc2ccccc2C1=O -0.82%
COc1ccc(C(=O)Cn2nnc(-c3ccc(N4CCOCC4)cc3)n2)cc1OC 2.19%
CSCCC1NC2(C(=O)Nc3ccc(Cl)cc32)[C@@H]2C(=O)N(C3CCCC3)C(=O)[C@H]12 (stereo partly drawn) 17.3%
O=c1c2ccccc2[nH]c(=S)n1CCN1CCC(=C(c2ccc(F)cc2)c2ccc(F)cc2)CC1 13.1%
COc1ccc(C2C(C#N)=C(N)Oc3cc(N)ccc32)cc1OC (stereo not drawn) -2.81%
COc1ccc(S(=O)(=O)NC2(C(F)(F)F)N=C3SCCN3C2=O)cc1 (stereo not drawn) 11.4%
CN(c1nc2ccccc2n2c(-c3ccco3)nnc12)S(=O)(=O)c1ccccc1 -5.29%
Cc1c(C(=O)OCC(=O)N(CCC#N)c2ccccc2)oc2c1ccc1ccccc12 10.9%
O=C(Cn1nc(Cc2cccnc2)c2ccccc2c1=O)NCC1COc2ccccc2O1 (stereo not drawn) 8.5%
Cc1cc2c(cc1C)NC(c1ccccn1)C1=C(CC(C)(C)CC1=O)N2 (stereo not drawn) 9.5%
Cc1cc(C)nc(N2C(=O)CC(Cc3ccccc3)C2=O)n1 (stereo not drawn) -4.68%
CC1(C)CC(=O)C(C=NCCC2=CCCCC2)=C(O)C1 6.17%
O=C(COc1ccccc1Cl)Nn1cnnc1 3.79%
CCN1CCN(C(=O)c2ccccc2N(C)S(=O)(=O)c2ccc(C)cc2)CC1 3.35%
O=C(CN1CCOCC1)N1CCCc2c1c(=O)oc1ccc(OCc3ccccc3)cc21 -5.32%
CC1C=CCC2C(=O)N(c3cccc(C(=O)N4CCCCCC4)c3)C(=O)C12 (stereo not drawn) 9.22%
Cc1cccc(-n2c(Cc3cc(=O)[nH]c(=O)[nH]3)nnc2SC(C)C)c1 10.3%
Cc1ccccc1OCCC(=O)Nc1c(C)n(C)n(-c2ccccc2)c1=O 16.9%
Fc1ccc(Br)cc1/C=N/n1cnnc1 -0.86%
Cc1occc1C(=O)Nc1nnc(-c2ccncc2)s1 39.2%
NC(=O)C1(N2CCCCC2)CCN(C(=O)c2ccc(C#Cc3ccccc3)o2)CC1 11.6%
COC(=O)c1cc(NC(=O)CN2CCC(C(N)=O)(N3CCCCC3)CC2)cc(C(=O)OC)c1 -6.63%
Cc1cc(C(=O)Nc2c(C)n(C)n(-c3ccccc3)c2=O)cs1 8.47%
COc1ccc2c(c1)CCc1c(C(=O)N3CCCC3)noc1-2 18.8%
O=C(c1cccnc1NCc1ccccc1)N1CCOCC1 -5%
CCOC(=O)N1CCN(C(=O)c2ccc(CN(c3ccc(C)c(C)c3)S(C)(=O)=O)cc2)CC1 11.3%
Cn1c(=O)[nH]c(=O)c2c1nc(N(CCO)Cc1ccccc1)n2Cc1ccccc1Cl 5.71%
